# Granule exo inh: LAMP-1 surface exposure blockers, TALL-104 cells – cell-based, flow cytometry, MLPCN library, primary screen; TALL-104 LAMP-1 surface exposure; cells stimulated with thapsigargin and PMA; inhibition, % at 10 µM; 360,000 compounds, 0.66% hits;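 active = inhibition above about 55%, limit read from the data; inconclusive = no clear call, values can overlap the other calls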
# NPR2 activator: human GC-B receptor activators, primary screen, HEK293 GC-B cells, cGMP TR-FRET, EC30 CNP. AID 1920062, 2024. activation, % at 10 µM. 370,000 compounds, 0.11% hits. 0% at EC30 CNP, 100% saturating CNP. Atrial natriuretic peptide receptor 2 (Homo sapiens), P20594;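 active = activation at 10 µM reaching about 35% in either raw or pattern-adjusted values, limit read from the data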
# Myeloid diff MLP: induction of myeloid progenitor differentiation, primary screen, cell-based, flow cytometry, MLPCN library | 360,000 compounds, 1% hits | calls only at 10 µM | ER-HoxA9 myeloid progenitors, lysozyme-GFP differentiation;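 active = normalized GFP-positive differentiation at or above the plate's own cutoff, the solvent-only control mean plus 3 SD; inconclusive = no clear call, values can overlap the other calls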;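 also: cells exposed to compound for four days before flow analysis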
# GC-A act: GC-A stimulated cGMP production enhancers – HEK293 GC-A cells, cGMP TR-FRET, EC30 ANP, primary screen | Atrial natriuretic peptide receptor 1 (Homo sapiens), P16066 | 0% at EC30 ANP, 100% saturating ANP | activation, % at 10 µM | 370,000 compounds, 0.14% hits; in the data active = activation above about 40%
# Myeloid diff CP1: inducers of myeloid progenitor differentiation, confirmation, cell-based, GFP/Mac1 flow cytometry, cherry pick 01; 2,300 compounds, 2% hits; calls only; ER-HoxA9 myeloid progenitors, GFP/Mac1 double-positive flow; shares compounds with Myeloid diff MLP;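 active = share of green or green-and-red cells above 9 and 9% in run 1 or 4 and 3% in run 2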
# GFP autofluor: compound fluorescence in myeloid differentiation counter-screen | shares compounds with Myeloid diff MLP | ER-HoxA9 myeloid progenitors, no estrogen, GFP autofluorescence flow cytometry; vehicle wells 0%, positive control 100% | fluorescence response, % (test concentration not listed) | 2,300 compounds, 7.4% hits | AID 651707;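 active = over 5% cells positive for green fluorescent reporter, or over 2% positive for both it and APC stain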;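 also: range taken on the double positive population between DMSO and positive control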
# * = called active by the depositor; i = inactive; ? = inconclusive; · = no result given; + = active, no number. The list is not random: actives were taken first. Their share in the collection is about 1.8%.
SMILES,Granule exo inh,NPR2 activator,Myeloid diff MLP,GC-A act,Myeloid diff CP1,GFP autofluor
Cc1cc(C(=O)COC(=O)C2=COCCO2)c(C)n1-c1ccccc1,-16,-2,i,4,·,·
O=c1[nH]c2ccccc2n2c(C(F)(F)F)nnc12,-12,-5,+,-1,i,5.7*
S=C(Nc1ccc(Oc2ccccc2)cc1)N(CCCN1CCOCC1)Cc1ccccn1,3,3,+,-1,i,0
CCCN1CCC(N2CCN(c3cccc(C(F)(F)F)c3)CC2)CC1,2,-1,+,3,i,0
CCc1nc2ccc(C(=O)NCCN3CCNC3=O)cn2c1N(CCC(C)C)CCN(C)C,-1,2,i,2,·,·
Cn1cnnc1Sc1nc2ccccc2nc1NS(=O)(=O)c1ccccc1,0,2,i,4,i,0
COc1cccc(OCc2cc(C(=O)N(C)C3CC(C)(C)NC(C)(C)C3)no2)c1,-2,6,i,9,·,·
O=C(CCN1C(=O)CC1c1ccco1)N1CCOCC1 (stereo not given),-2,·,i,·,·,·
Cc1ccc2nc(/C(C#N)=C\c3ccc(N4CCOCC4)o3)[nH]c2c1,1,3,+,9,i,29*
O=c1c2ccccc2c(/C=N/NS(=O)(=O)c2ccccc2)c(O)n1-c1ccccn1,-1,1,i,4,i,0
Cc1ccc(Nc2c(-c3ccc(C)o3)nc3cnccn23)cc1,13,40*,i,30,·,·
O=c1[nH]c(/C=C2\C=Nc3ccccc32)c(O)n1Cc1ccccc1F,4,-3,i,4,i,0
Oc1ccccc1N=Cc1c(O)ccc2ccccc12,4,-5,+,-4,i,0
C=CCN1C=C/C(=C\C=C(C#N)C#N)c2ccccc21,-2,0,+,-2,i,1
O=C(N/N=C/CCc1ccccc1)c1ccc(CN2c3cccc4cccc(c34)S2(=O)=O)cc1,-2,1,i,-2,i,0
C/C(=N/NC(=O)CN(c1ccccc1)S(=O)(=O)c1ccccc1)c1ccccc1O,10,6,i,0,i,0
Cc1ccccc1CN1CCCCC(NC(=O)c2cc(-c3ccccc3)no2)C1=O (stereo not given),·,1,·,5,·,·
COC(=O)[C@H]1C[C@@]2(C)c3ccccc3N(S(=O)(=O)c3ccccc3)[C@H]2N1C(=O)CNC1CCCCC1,·,-3,·,1,·,·
CC(SCCc1ccccn1)C(=O)O (stereo not given),0,-2,i,4,i,0
CCOC(=O)Cn1cc(CN2C(C(=O)OC)CN(Cc3ccc(F)cc3)CCS2(=O)=O)nn1 (stereo not given),·,5,·,1,·,·
O=C(Nc1nc2c(s1)CN(Cc1ccccc1)CC2)C1CCCC1,4,-1,i,7,·,·
COc1ccc(Nc2nc(N)nc(CN3CCN(c4ccc(F)cc4)CC3)n2)cc1,8,1,i,0,i,0
NC(=O)Cn1c(=O)n(CCCC(=O)NC2CCN(Cc3ccccc3)CC2)c(=O)c2ccccc21,-1,-2,i,3,·,·
O=S1(=O)c2c(cccc2N2CCSCC2)Oc2ccccc2CN1Cc1cn(Cc2ccc(C(F)(F)F)cc2)nn1,·,4,·,3,·,·
Cc1nonc1NC(=O)CSc1nc2ccccc2o1,-4,-5,i,4,·,·
SMILES,Granule exo inh,NPR2 activator,Myeloid diff MLP,GC-A act,Myeloid diff CP1,GFP autofluor
CCCCC(=O)Nc1ccc(C(=O)NCC2COc3ccccc3O2)cc1 (stereo not given),·,-5,·,-1,·,·
Cc1cc(O)ccc1Nc1nc(-c2cccnc2)cs1,-18,0,i,-2,·,·
O=C(CC1C(=O)NCCN1Cc1cccc(Oc2ccccc2)c1)NCCc1ccccn1 (stereo not given),0,7,+,-1,i,0
COc1cccc(C(O)c2ncc(-c3ccccc3)[nH]2)c1 (stereo not given),-5,6,i,4,·,·
CCCCn1nc(NC(=O)CC(C)C)c2cc3cc(OC)ccc3nc21,8,6,i,15,·,·
CCCCc1c(-c2ccccc2OC)ncn1CCc1ccccc1Cl,36,-12,i,-19,·,·
Oc1[nH]c2ccccc2c1C=Nc1ccccc1,2,-7,i,-1,i,0
CCOc1ccc(S(=O)(=O)N(C)CCO)cc1-c1nc2c(C(C)(C)C)nn(C)c2c(=O)[nH]1,0,67*,i,59*,·,·
CCC[C@H]1[C@@H](OC(=O)N2CCOCC2)CC[C@@]23CCCN2C(=O)CCC[C@@H]13,·,-3,·,-1,·,·
COc1ccc(C(=O)N/N=C/c2ccccn2)cc1OC,-2,-11,i,-2,·,·
CCCC(C)NC(=O)CC1Oc2ccccc2NC1=O (stereo not given),·,-12,·,2,·,·
CCc1ccc(CNC(=O)CCc2nnc(Cc3cccc(C(F)(F)F)c3)o2)nc1,-3,-4,+,-1,i,0
CC(C)c1cc(=O)oc2c3c4c(cc12)CCCN4CCC3,0,-3,i,-2,·,·
COc1ccc(N=C2S/C(=C\c3ccc(OCC(=O)O)cc3)C(=O)N2CCc2c[nH]c3ccccc23)cc1,2,-4,i,-8,·,·
CCCCC(O)(CCCC)C(=O)N/N=C(\C)c1ccc(Cl)cc1,7,-1,i,-6,i,0
CCN1C(=O)c2cccc3c(N)ccc(c23)C1=O,-6,-6,i,-48,·,·
CCOC(=O)c1c(-c2ccccc2)csc1NC(=O)/C(C#N)=C/c1ccc(O)c(OC)c1,-3,-6,+,1,·,·
O=C(O)C1C=CC(C(=O)O)c2ccccc21 (stereo not given),0,-3,i,0,·,·
COc1ccccc1Oc1nnnn1-c1ccc(C(N)=O)cc1,-3,1,i,4,i,1
Cc1cc(C)c(C(=O)N2CCCC(CNS(=O)(=O)c3cccs3)C2)o1 (stereo not given),8,1,i,1,·,·
CC(=O)OC12CCCN(C1)/C(=C/c1ccc(Cl)cc1)C2 (stereo not given),·,-10,·,2,·,·
COc1ccc(Cl)cc1NC(=O)C1CSC(c2ccncc2)=N1 (stereo not given),0,-2,+,-7,i,0

# Screening data: PubChem, several laboratories
